Data taken from PubChem BioAssay AID492992 (Johns Hopkins Ion Channel Center, 2010).
Among all 4,900 compounds or so, about 2,100 (43%) were called active.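 The calls were made as follows: active = thallium signal inhibited by more than 5 SD of the compound-free buffer control wells, on both duplicate plates; inactive = the rest.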 So high a share suggests a set chosen from earlier hits. The list is a sample of the results.

Molecular target: Potassium channel subfamily K member 9 (Homo sapiens) (UniProt Q9NPC2)
Test: blockers of human TASK-3 (KCNK9) channel – HEK293 cells, thallium flux, duplicate, confirmation (AID 492992);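 as to inhibition: 0% = assay buffer control wells without compound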
Settings: FluxOR thallium flux fluorescence, at 10 µM; stronger effect = higher value

Sequence of Potassium channel subfamily K member 9 (Homo sapiens) (Q9NPC2 whole entry, looked up): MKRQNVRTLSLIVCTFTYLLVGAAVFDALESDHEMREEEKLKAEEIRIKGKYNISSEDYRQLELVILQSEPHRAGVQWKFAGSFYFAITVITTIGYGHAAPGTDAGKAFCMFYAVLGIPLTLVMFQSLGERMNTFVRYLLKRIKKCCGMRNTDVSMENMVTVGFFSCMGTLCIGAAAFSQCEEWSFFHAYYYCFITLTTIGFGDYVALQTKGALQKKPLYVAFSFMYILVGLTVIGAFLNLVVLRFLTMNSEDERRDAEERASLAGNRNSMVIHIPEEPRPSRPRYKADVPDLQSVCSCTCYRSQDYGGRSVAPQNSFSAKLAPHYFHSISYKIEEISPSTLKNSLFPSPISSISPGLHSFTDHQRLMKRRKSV

inhibition, inactive:
O=[N+]([O-])c1ccc(N2CCN(CC(O)COc3ccccc3)CC2)cc1 (centres undefined), CCOc1ccccc1NC(=O)C1CCCN(S(=O)(=O)c2ccccc2)C1 (centres undefined), CC1=C/C(=N\OS(=O)(=O)c2ccccc2)C=CC1=O, COc1cc(C2CC(=O)N3CN(Cc4ccccc4)CSC3=C2C#N)ccc1OCc1ccccc1 (centres undefined), COc1cc(Cl)c(S(=O)(=O)N2CCN(Cc3ccc4c(c3)OCO4)CC2)cc1Cl, O=C(NC(=S)Nc1ccccc1C(=O)O)c1ccc(-c2ccc(Br)cc2)o1, O=c1cc(CN2CCN(c3cccc(Cl)c3)CC2)c2cc3c(cc2o1)CCCC3, CC(C)(C)NC(=O)NC(=O)CN1CCC(Cc2ccccc2)CC1, COc1ccc(C(=O)C2CCCN(Cc3ccc4nonc4c3)C2)c(C)c1 (centres undefined), Cc1ccc(SCC(=O)c2cc(C)c(OC(=S)N(C)C)c(C)c2)cc1, COC(=O)Cn1cnc2scc(-c3ccc(C)c(C)c3)c2c1=O, CC(C)(C)C1CCC(C(=O)NCC(c2cccs2)N2CCOCC2)CC1 (centres undefined), Cc1cc(C)cc(NC(=O)CSCc2cnn(-c3ccccc3)c2-n2cccc2)c1, O=C(NCCCc1ccccc1)c1cc(COc2c(F)cccc2F)on1, Cc1ccc(N2CCN(S(=O)(=O)c3ccc(F)cc3)CC2)c(C)c1, Cc1ccc(S(=O)(=O)N2CCN(C(=O)COC(=O)c3c(C)cc(C)cc3C)CC2)c(C)c1, CCOC(=O)N1CCN(C(=O)COc2ccc3oc4c(c3c2)CCCC4)CC1, COc1cc(C(CCN2CCN(c3ccccc3)CC2)c2c(OC)cc(OC)c3ccc(=O)oc23)cc(OC)c1OC (centres undefined), COc1ccc(-c2n[nH]c3c2CN(C(=O)c2ccc(F)cc2)CC3)cc1, COc1cccc2sc(NNC(=O)c3nc4ccccc4s3)nc12, Clc1ccc(Cl)c(Oc2ccc(Oc3nc(Cl)ccc3Cl)cc2)n1, CCCCN(Cc1ccccc1)C(=O)C1CCN(Cc2sccc2C)CC1, Clc1ccc(CSc2nnc(/C=C/c3ccccc3)o2)c(Cl)c1, COc1ccc(C(=O)C2CCCN(C(=O)c3cc(C)on3)C2)cc1F (centres undefined), O=C(Nc1ccc(S(=O)(=O)N2CCCCC2)cc1)C1CCN(C(=O)c2ccc(F)cc2)CC1, COc1ccc(-c2oc(/N=C/N3CCCC3)c(C#N)c2-c2ccc(OC)cc2)cc1, Cc1cccc(NC(=O)N(Cc2cc3cc(C)cc(C)c3[nH]c2=O)CC2COCCO2)c1 (centres undefined), CCn1cnc2scc(-c3ccc(C)c(C)c3)c2c1=O, CCOc1cccc(OCCCOc2cccc3cccnc23)c1, CCc1nnc(NS(=O)(=O)c2ccc(NC(=S)NC(=O)/C=C/c3cccs3)cc2)s1, COC(=O)c1cccc(C(=O)N2CCCC(Nc3ccc4c(c3)OCCO4)C2)c1 (centres undefined), Cc1ccc(C(=O)/C=C/c2c(C)nn(-c3ccccc3)c2Cl)cc1, Cc1ccnc(N2CCN(C(=O)CSc3nc4ccccc4nc3N3CCCCC3)CC2)c1, Cc1ccc(CN2CCN(/N=C/c3ccco3)CC2)c(C)c1, COC(C(=O)Nc1ccc(S(=O)(=O)Nc2ccc(C)c(C)c2)cc1)c1ccccc1 (centres undefined), Cc1ccc(OS(=O)(=O)c2ccc(-c3csc(C)n3)s2)c(C)c1, O=C(Nc1ccc(Br)c2cccnc12)c1ccc(Cn2cc([N+](=O)[O-])cn2)o1, Cc1cc(C)cc(OCC(=O)Nc2cc(NC(=O)COc3cc(C)cc(C)c3)cc(C(=O)O)c2)c1, O=C(CC(NC(=O)c1ccccc1)c1ccccc1)Nc1ccc(F)c(F)c1 (centres undefined), Cc1cc(OC(C)C(=O)Nc2ccc(S(=O)(=O)Nc3onc(C)c3C)cc2)cc(C)c1Cl (centres undefined), O=C(NCc1ccco1)c1ccc(NS(=O)(=O)c2cccc([N+](=O)[O-])c2)cc1, Cc1[nH][nH]c(=O)c1C(c1ccc(-c2ccc(Cl)cc2)o1)c1c(C)[nH][nH]c1=O, CCOC(=O)N/N=C/c1cn(Cc2ccccc2Cl)c2ccccc12, CCOC(=O)c1c(NC(=O)CSc2cn(CC)c3ccccc23)sc2c1CCC2, COc1cccc(COC(=O)C2CCN(S(=O)(=O)c3ccc(Cl)cc3)CC2)c1OC, O=C(Nc1ccc2c(c1)CCC2)c1cccc(S(=O)(=O)Nc2ccccc2Cl)c1, FC(F)(F)c1cc(-c2ccco2)nc(NCc2ccc(Cl)cc2)n1, O=C1/C(=C/c2ccc3c(c2)OCO3)CCC/C1=C\c1ccc2c(c1)OCO2, COc1ccc(-c2noc(CSc3ccc(C)cc3)n2)cc1, COC(=O)c1sc(-c2ccc(C(C)(C)C)cc2)cc1NC(=O)/C=C/C(=O)O, O=C(NCCc1ccccc1)c1ccc2c(c1)N(Cc1ccccc1)CCS2, O=C(CSCc1ccc(Cl)cc1)N1CCN(Cc2ccc3c(c2)OCO3)CC1

inhibition, active:
COc1ccccc1N1CCN(c2ncnc3sc(C)c(-c4ccccc4)c23)CC1 56%, N#Cc1nc(Cc2cccc3ccccc23)oc1NCc1ccc2c(c1)OCO2 45%, CCC(C)(C)n1nnnc1C(c1cccs1)N1CCN(c2nc3ccccc3s2)CC1 (centres undefined) 39%, CCc1ccccc1NC(=O)/C(=C/c1ccccc1)c1ccccc1 37.5%, CCCCCCCCCCOC(=O)Cn1c(COc2cccc(OC)c2)[n+](C)c2ccccc21 67%, COc1cccc(NC(=S)N(CCc2c(C)[nH]c3ccccc23)Cc2ccco2)c1 59%, Cc1ccc(NC(=O)c2cc([N+](=O)[O-])ccc2Cl)c(O)c1 58.5%, O=C(N/N=C/c1ccccn1)c1cccc(NC(=O)c2ccc(Cl)cc2)c1 48%, CCOC(=O)[C@@H]1[C@H]2COc3ccc(Br)cc3[C@H]2N2C(=O)N(c3ccc(Cl)cc3)C(=O)[C@@]12C 56.5%, C=CCOc1ccc(/C=N/NC(=O)C(C)Sc2ccccn2)cc1OCC (centres undefined) 46.5%, Fc1ccc(Cn2nnnc2C(c2cccs2)N2CCCCCC2)cc1 (centres undefined) 49%, CCOc1ccc(CN(Cc2ccco2)C(c2cccs2)c2nnnn2C(C)(C)C)cc1 (centres undefined) 60.5%, COc1ccc(NC(=O)CN(C)CC(=O)Nc2cccc(C(F)(F)F)c2)cc1 44.5%, COc1cccc(COc2ccc(N(C)S(=O)(=O)c3ccccc3)cc2)c1 50%, CCC/C=C(\CCC)C(NC(=O)Cc1ccccc1)c1ccc(C(=O)OC)cc1 (centres undefined) 67%, Cc1cccc(C(=O)Nc2ccccc2N2CCN(c3ccc(F)cc3)CC2)c1 40%, COc1ccc2c(c1)C(c1cccs1)=NNC(c1cccnc1)=N2 43%, CN(C)S(=O)(=O)N1CCC(Oc2cccc(C(=O)NCCCC3CCCC3)c2)CC1 62%, Cc1cc(C=O)c(C)n1-c1ccc(NC2CCCCC2)c([N+](=O)[O-])c1 63%, O=C1c2ccccc2C2=Nc3ccccc3SC(c3ccccc3F)C12 (centres undefined) 50%, COc1ccccc1C(c1nnnn1C(C)(C)C)N1CCN(Cc2ccccc2)CC1 (centres undefined) 76%, CCCOc1ccc2c3c(c(=O)oc2c1OCCC)CCC3 66.5%, CCOC(=O)Cc1cc(=O)[nH]c(=O)[nH]1 25%, CCCCCCCCn1c2c(c(=N)c3c1CCC3)CCCC2 62.5%, O=C(C[C@H]1C(=O)N(c2ccc(F)c(F)c2)C[C@@H]1Cc1ccccc1)Nc1ccccc1 39%, CN(CCC(=O)Nc1cc(S(=O)(=O)N(C)C)ccc1Cl)CC(=O)Nc1ccc(F)cc1 51.5%, COc1cc(Cl)c(C)cc1NC(=O)CSc1nnc(-c2ccco2)n1CC(C)C 41.5%, COc1cc(NC(=S)NCCSc2ccc(C)cc2)cc(OC)c1 27%, c1ccc(C(c2ccccc2)N2CCN(Cc3nnnn3C3CCCCC3)CC2)cc1 34.5%, CCOC(=O)CSc1nc2c(sc(=S)n2CCc2ccccc2)c(=O)n1Cc1ccco1 29.5%, COc1ccc(C2CC(c3cccs3)=NN2c2ccccc2)cc1 (centres undefined) 50%, CCN(C(=O)COc1ccc(C(=O)c2ccccc2)cc1)c1ccccc1 40%, COC(=O)c1cc(NC2c3ccccc3C(=O)N2c2ccc(Cl)cn2)cc(C(=O)OC)c1 (centres undefined) 29.5%, Cc1ccc(CN(N=Nc2nonc2N)c2nonc2N)c(C)c1 68.5%, O=C(/C=C/NNC(=O)c1cccc(Br)c1)c1ccccc1 60%, CCOC(=O)C1=C(C)Nc2sc(C(=O)c3ccc(Br)cc3)c(N)c2C1c1ccc(C(=O)OC)cc1 (centres undefined) 31%, CC(C)CC(COCc1ccc(Cl)cc1)N1CCN(C(=O)c2ccc(C(F)(F)F)cc2)CCC1=O (centres undefined) 39.5%, CCOc1ccc2[nH]c(=O)c(CN(Cc3nnnn3CCc3ccccc3)CC3CCCO3)cc2c1 (centres undefined) 32%, O=C(CNCCC1=CCCCC1)Nc1ccccc1N1CCCCCC1 51.5%, Clc1cccc(-c2nc3nc4ccccc4nc3n2Cc2ccco2)c1 32%, COc1ccc(C2CC(c3cccs3)=Nc3ccccc3S2)cc1OC (centres undefined) 40.5%, Cc1ccc(C2=Nc3c(ccc4ccccc34)C(c3ccncc3)=NN2)cc1 68.5%, CCCCC(=O)Nc1ccccc1N1CCN(c2ccc(F)cc2)CC1 69%, CC1(C)CC(=O)CC2(C1)NCC(c1ccccc1Cl)c1c2[nH]c2ccccc12 (centres undefined) 66.5%, CCOC(=O)c1cc2sccc2n1Cc1ccc(C#N)cc1 65%, CCCSc1nc(NCc2ccco2)c2c3c(sc2n1)COC(C)(CC)C3 (centres undefined) 40%, Cc1nc(N2CCN(c3ccccn3)CC2)c2c(C)c(C(=O)Nc3ccc(F)c(Cl)c3)sc2n1 48.5%
